Assay results reported in PubChem BioAssay (NCATS).
Records with an inconclusive call do not appear. A number with no mark means an inactive call. Calls of active or inactive are those of the source. Calls follow the shape of the dose curve; as a rule, active = well fitted inhibition curve with a large enough effect; inconclusive = small, poorly fitted or top-dose-only effect; inactive = no such curve, though single readings can be large or run the other way. Where a SMILES comes first, the peptide text is derived from it. The star is where a group is joined. AFC = O=c1cc(C(F)(F)F)c2ccc(N*)cc2o1

System: Zika virus NS2B-NS3 protease (linked construct)
Test: Primary screen NINDS Rhodamine qHTS for Zika virus inhibitors (AID 1347160); also: nearly all actives have a fitted effect of over 55% in size
Settings: purified NS2B-NS3 protease, Rhodamine110 substrate fluorescence; series mostly up to 57.1 µM; activity change, negative = inhibition: at the top concentration
Method in brief: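 Aprotinin served as in-plate control. Conditions: 25 nM linked NS2B-NS3, pH 8.0 Tris buffer, titrated compounds, 15 min preincubation and 15 min reaction with 1.5 microM Rhod110 substrate at room temperature.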
% is scaled to controls: 0 for no effect and ±100 for the full control effect.

Compound | activity change, negative = inhibition | outcome
CCNC(=O)C1OC(n2cnc3c(N)nc(NCCc4ccc(CCC(=O)O)cc4)nc32)C(O)C1O (stereo not given) | 12.6% | 
CC(=O)NCC(=O)N1C2CCC1c1cc(Nc3ncc(C(F)(F)F)c(NC4CCC4)n3)ccc12 (stereo not given) | 14.4% | 
CCNC(=O)Nc1ccc(-c2nc3c(c(N4CCOC[C@@H]4C)n2)CCN(c2ncccn2)C3)cc1 | -17.7% | 
C[C@@H]1C(=O)OC[C@H]2C(C(=O)O)=C[C@@H]3CC(C)(C)C[C@]312 |  | inactive
Cc1ccc([N+](=O)[O-])cc1S(=O)(=O)N(C)/N=C/c1cnc2ccc(Br)cn12 | 9.87% | 
O=C(NCc1ccccn1)Nc1nnc(-c2ccco2)o1 |  | inactive
Cc1ccc(NC(=O)c2ccc(CN3CC[C@H](N(C)C)C3)c(C(F)(F)F)c2)cc1Nc1nccc(-c2cncnc2)n1 |  | inactive [at 33.1 µM]
C/C1=C\CC[C@H](C)CCO[C@@H]2O[C@H](CO[C@@H]3OC[C@](O)(COC1=O)[C@H]3O)[C@@H](O)[C@H](O)[C@H]2O | -25.6% [at 33.1 µM] | 
CCn1c(=O)c(-c2ccn[nH]2)cc2c(C)nc(N)nc21 | -7.7% | 
CCCCNc1ccc(-c2ccc(CN3CCOCC3)cn2)c(NC2CCC(O)CC2)c1 (stereo not given) | 14.9% [at 33.1 µM] | 
CCOC(=O)CCN(C(=O)c1ccc2c(c1)nc(CNc1ccc(C(=N)N)cc1)n2C)c1ccccn1 |  | inactive
COC1=CC(=O)CC(C)C12Oc1cc(OC)cc(O)c1C2=O (stereo not given) | 19.7% | 
COc1ccc(CCO[C@@H]2O[C@H](CO[C@@H]3OC[C@H](O)[C@H](O)[C@H]3O)[C@@H](O)[C@H](O)[C@H]2O)cc1 | -4.7% [at 33.1 µM] | 
COC(=O)C[C@H]1C(C)(C)[C@H](OC(=O)C(C)C)[C@@]2(O)C(=O)[C@]1(C)C1CC[C@]3(C)C(CC(=O)O[C@H]3c3ccoc3)[C@]13O[C@@H]32 (stereo not given in full) | -3.86% [at 15.1 µM] | 
COC(=O)C1=CO[C@@H](O[C@@H]2O[C@H](CO)[C@@H](O)[C@H](O)[C@H]2O)C2C1C(=O)C[C@H]2C (stereo not given in full) | 17% [at 33.1 µM] | 
C=C1C[C@@]23CCC4[C@@](C)(CCC[C@@]4(C)C(=O)OC)C2CC[C@@H]1C3 (stereo not given in full) | 4.66% [at 33.1 µM] | 
COc1cc2occc2c(O[C@@H]2O[C@H](CO)[C@@H](O)[C@H](O)[C@H]2O)c1CCC(=O)O |  | inactive [at 33.1 µM]
C/C=C(\C)C(=O)O[C@H]1[C@@H](O[C@]2(COC(=O)CC(C)C)O[C@H](COC(=O)C(C)CC)[C@@H](OC(C)=O)[C@@H]2O)O[C@H](COC(C)=O)[C@@H](O)[C@@H]1O (stereo not given in full) |  | inactive [at 15.1 µM]
C=C1[C@H](OC(C)=O)[C@H]2[C@@H](OC(C)=O)[C@](C)(OC(C)=O)C[C@]2(OC(C)=O)C(=O)[C@H](C)/C=C/C(C)(C)C(=O)[C@H](OC(=O)C(C)C)[C@H]1OC(C)=O | -1.31% [at 15.1 µM] | 
CN(C)C/C=C/C(=O)Nc1cc2c(Nc3ccc(F)c(Cl)c3)ncnc2cc1OC1CCOC1 (stereo not given) |  | inactive; activator

Compound | activity change, negative = inhibition | outcome
O=C(Nc1ccccc1-c1cn2c(CN3CCNCC3)csc2n1)c1ccc2ccccc2n1 | 97.4% | 
c1ccc(-c2ncc(CN3CCN(c4ncccn4)CC3)[nH]2)cc1 | 3.32% | 
COc1cc2ncnc(Nc3ccc(O)cc3)c2cc1OC | 13.5% | 
C=C(C(=O)OC)C1C(O)CC2(C)C(O)CCC(=O)C2C1O (stereo not given) |  | inactive
CC1=C(C(=O)O[C@@H]2O[C@H](COC3OCC(O)C(O)C3O)[C@@H](O)[C@H](O)[C@H]2O)C(C)(C)CCC1 (stereo not given in full) | -6.82% [at 33.1 µM] | 
CC1(C)CCC[C@]2(C)[C@H]3CC(=O)O[C@]3(C)CC[C@@H]12 | -15.8% | 
CC1C(=O)OCC2=CCN3CCC(OC(=O)C(C)(O)C1(C)O)C23 (stereo not given) | -0.162% [at 33.1 µM] | 
CC(=O)O[C@]1(C(C)=O)CC[C@H]2[C@@H]3C[C@H](C)C4=CC(=O)C=C[C@]4(C)[C@@]3(F)[C@@H](O)C[C@@]21C | 9.9% | 
COc1ccccc1NC(=O)OCC1CCN(C(=O)OC(C)(C)C)CC1 | -3.85% | 
Cc1cc(Nc2nc(NC(C)c3ncc(F)cn3)ncc2Cl)n[nH]1 (stereo not given) | 13.6% | 
CO[C@H]1C[C@@H]2CC[C@@H](C)[C@@](O)(O2)C(=O)C(=O)N2CCCC[C@H]2C(=O)O[C@H]([C@H](C)C[C@H]2CC[C@@H](OP(C)(C)=O)[C@H](OC)C2)CC(=O)[C@H](C)/C=C(\C)[C@@H](O)[C@@H](OC)C(=O)[C@H](C)C[C@H](C)/C=C/C=C/C=C/1C | -11.8% [at 33.1 µM] | 
C=CC(=O)Nc1cc(Nc2nccc(-c3c[nH]c4ccccc34)n2)c(OC)cc1N(C)CCN(C)C | 122% | 
CC(C)Oc1ccc(C(=O)NC(CNC(=O)CN(C)C)Cc2ccc(-c3cn4cccc(C(C)O)c4n3)cc2)cc1Cl (stereo not given) | 17.4% | 
CN=C(N)NCCCCC/C=C(/C)CC(C)C1OC(=O)C(C)C(O)/C=C/C(C)C(O)CC(O)C(C)C(O)CCC(C)C(O)CC2(O)OC(CC(OC(=O)CC(=O)O)CC(O)CC(O)C(C)C(O)/C(C)=C/CCC1C)CC(O)C2O (stereo not given) | 24.2% [at 15.1 µM] | 
CC1(C)CC[C@]2(C(=O)O[C@@H]3O[C@H](CO)[C@@H](O)[C@H](O)[C@H]3O)CC[C@]3(C)C(=CCC4[C@@]5(C)C[C@@H](O)[C@H](O)C(C)(C)C5CC[C@]43C)C2[C@@H]1O (stereo not given in full) | -1.29% [at 15.1 µM] | 
CN(c1ccccc1CNc1nc(Nc2ccc3c(c2)CC(=O)N3)ncc1C(F)(F)F)S(C)(=O)=O |  | inactive
CN1CCC(Nc2nc(Nc3ccc(Oc4ccccc4)cc3)c3c(=O)[nH]cc(Br)c3n2)CC1 | 7.81% | 
CC(=O)N[C@@H](Cc1c[nH]c2ccccc12)C(=O)N[C@@H](CCC(=O)O)C(=O)N[C@@H](Cc1cnc[nH]1)C(=O)N[C@@H](CC(=O)O)C(=O)Nc1ccc2c(C(F)(F)F)cc(=O)oc2c1 (Ac-WEHD-{AFC}) | 1.99% [at 33.1 µM] | 
Cc1cccc(-c2[nH]c(Cc3cccc(C(N)=O)c3)nc2-c2ccc3nccnc3c2)n1 | 27.7% | 
C[C@@H]1O[C@@H](O[C@@H]2[C@@H](O[C@@H]3O[C@@H](C)[C@H](O[C@@H]4OC[C@H](O)[C@H](O[C@@H]5OC[C@@H](O)[C@H](O)[C@H]5O)[C@H]4O)[C@@H](O[C@@H]4OC[C@](O)(CO)[C@H]4O)[C@H]3O)[C@H](OC(=O)[C@]34CCC(C)(C)C[C@H]3C3=CCC5[C@@]6(C)C[C@H](O)[C@H](O[C@@H]7O[C@H](CO[C@@H]8OC[C@H](O)[C@H](O)[C@H]8O)[C@@H](O)[C@H](O)[C@H]7O)C(C)(C)C6CC[C@@]5(C)[C@]3(C)C[C@H]4O)OC[C@H]2O)[C@H](O)[C@H](O)[C@H]1O (stereo not given in full) | 1.34% [at 10.7 µM] | 
